{"source": "ChEMBL document CHEMBL3433997", "about": "“St. Jude Leishmania screening dataset” (2016)", "data": [{"target": "Solute carrier family 2, facilitated glucose transporter member 1 (Homo sapiens) (UniProt P11166)", "sequence (P11166 whole entry)": "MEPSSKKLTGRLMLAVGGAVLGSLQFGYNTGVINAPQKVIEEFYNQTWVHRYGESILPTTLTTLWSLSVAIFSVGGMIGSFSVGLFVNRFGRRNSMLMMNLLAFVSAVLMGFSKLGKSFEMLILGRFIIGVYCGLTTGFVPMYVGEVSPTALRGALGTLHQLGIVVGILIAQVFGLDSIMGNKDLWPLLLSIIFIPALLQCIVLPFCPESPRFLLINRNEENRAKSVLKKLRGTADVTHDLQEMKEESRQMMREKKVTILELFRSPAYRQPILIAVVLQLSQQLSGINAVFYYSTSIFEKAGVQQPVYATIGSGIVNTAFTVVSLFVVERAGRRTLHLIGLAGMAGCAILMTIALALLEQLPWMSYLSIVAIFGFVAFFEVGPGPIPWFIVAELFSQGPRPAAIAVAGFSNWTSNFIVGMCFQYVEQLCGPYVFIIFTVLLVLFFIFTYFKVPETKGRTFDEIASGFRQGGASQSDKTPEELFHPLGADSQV", "experiment": "ST_JUDE_LEISH: Cytotoxicity at 2uM final concentration against transgenic Leishmania Mexicana promastigotes LmGLUT1 that are glucose transport deficient and complemented with the human glucose transporter GLUT1. Activity is measured by DNA content using SYBR green in vitro", "type": "functional", "units": {"inhibition": "%"}, "values": [{"smiles": "COCCNCc1ccc(-c2ccc3c(Nc4ccc(F)cc4Cl)ccnc3c2)o1", "inhibition": 4.1}, {"smiles": "O=C(Nc1ccc(C(=O)Oc2ccc3ccccc3c2)cc1)N[C@@H](Cc1ccc(O)cc1)C(=O)NC1CCN(Cc2ccc(O)cc2)C1", "note": "(stereo not given in full)", "inhibition": 0.75}, {"smiles": "O=C(NCC1CCN(Cc2ccc(F)cc2)C1)c1cc(-c2cccc(C(F)(F)F)c2)cs1", "note": "(stereo not given)", "inhibition": -0.31}, {"smiles": "CCOc1ccccc1C=CC(=O)Nc1ccc2nc(N3CCN(C)CC3)cc(C)c2c1", "inhibition": 5.87}, {"smiles": "Cc1ccc(C(=O)N2CCc3cc4nccc(N5CCN6CCC[C@H]6C5)c4cc32)cc1", "inhibition": 1.81}, {"smiles": "CCN1CCN(CCCNc2c3ccccc3nc3ccccc23)CC1", "inhibition": 65.5}, {"smiles": "COc1cc2nc(N(C)C)nc(Nc3ccc4c(cnn4Cc4ccccc4)c3)c2cc1OC", "inhibition": -0.58}, {"smiles": "CC(C)c1ccc(CN2CCC(CNC(=O)c3cc(-c4cccc(C(F)(F)F)c4)cs3)C2)cc1", "note": "(stereo not given)", "inhibition": 1.18}, {"smiles": "Cc1cc(N2CCCC2)nc(Nc2ccc(NC(=O)c3ccccc3F)cc2)n1", "inhibition": 1.09}, {"smiles": "COc1cccc(CN2CCCC(OC(c3ccccc3)c3ccccc3)C2)c1O", "note": "(stereo not given)", "inhibition": 1}, {"smiles": "COc1ccc(CCNCCCCCCNCCCc2ccc(Cl)cc2)cc1OC", "inhibition": 4.72}, {"smiles": "CCN(CC)CCN(Cc1ccc(-c2ccc(Cl)cc2)cc1)C(=O)Cn1c(CCc2cccc(F)c2F)nc(=O)c2ccccc21", "inhibition": -2.54}, {"smiles": "Cc1cc(NCC(c2ccccc2)c2ccccc2)nc(NCc2ccc(C(F)(F)F)cc2)n1", "inhibition": 5.66}, {"smiles": "Cc1cnc(Nc2ccccc2)nc1NCCC(=O)Nc1ccccc1", "inhibition": 6.97}, {"smiles": "CCCCCN1CCCC1CNS(=O)(=O)c1ccc(C(=O)Nc2cccc(C(F)(F)F)c2)cc1", "note": "(stereo not given)", "inhibition": 0.76}, {"smiles": "O=C(NC1CC1)c1ccc(N2CCCC(COc3ccc4c(c3)CCCC4)C2)nc1", "note": "(stereo not given)", "inhibition": 2.1}, {"smiles": "Cc1cccc2nc(-c3cccc(-c4ccc(NC(=O)Nc5ccc(Cl)cc5)cc4)c3)[nH]c12", "inhibition": 4.43}, {"smiles": "CS(=O)(=O)c1ccccc1CNC(=O)c1ccc(-c2ccc(-c3nc4cc(C(F)(F)F)ccc4[nH]3)s2)cc1", "inhibition": 7.56}, {"smiles": "COc1ccc(CN2CCC(NCc3cccc([N+](=O)[O-])c3)CC2)cc1", "inhibition": 5.28}, {"smiles": "O=S(=O)(NC1CCN(c2ccnc3cc(Cl)ccc23)C1)c1ccc(C(F)(F)F)cc1", "note": "(stereo not given)", "inhibition": 1.91}, {"smiles": "Cc1ccc2c(=O)c3cc(C)ccc3[nH]c2c1", "inhibition": 3.4}, {"smiles": "N=C(N)c1ccc(NCc2cccc(C(=O)O)c2)cc1", "inhibition": 1.02}, {"smiles": "COc1ccccc1CNC(=O)c1nn(-c2ccc(Cl)cc2)c(=O)c2ccccc12", "inhibition": 4.66}, {"smiles": "O=C(/C=C/c1ccc(Cl)c(Cl)c1)NCC(CCCN1CCC(c2c[nH]c3ccccc23)CC1)c1ccccc1", "note": "(stereo not given)", "inhibition": 3.06}, {"smiles": "Cc1ccnc(-n2c(C)cc(C=C3SC(=Nc4ccccc4)N(Cc4ccco4)C3=O)c2C)c1", "inhibition": 2.02}, {"smiles": "COC(=O)c1cccc(CNCc2cccc(-c3ccc(-c4nc5cccc(C)c5[nH]4)s3)c2)c1", "inhibition": 1.43}, {"smiles": "Cc1noc(C)c1-c1cccc(C(=O)NC2CCN(CCNC(=O)C(c3ccccc3)c3ccccc3)CC2)c1", "inhibition": 2.71}, {"smiles": "CCc1cn2c3c(cc(C(=O)N[C@@H](Cc4ccccc4)[C@H](O)CNCCOC)cc13)N(C)S(=O)(=O)CC2", "inhibition": 5.11}, {"smiles": "O=C(/C=C/c1ccc(Cl)c(Cl)c1)NCCCCCN1CCC(C(=O)Nc2ccc(Cl)c(Cl)c2)CC1", "inhibition": 3}, {"smiles": "CCCCCCCc1c(C)nc2cc(OC)ccc2c1O", "inhibition": 7.36}, {"smiles": "COc1cc2c(C3CCN(CC4CCN(C(=O)/C=C/c5ccc(Cl)c(Cl)c5)CC4)CC3)c[nH]c2cn1", "inhibition": 2.4}, {"smiles": "C=CCN(C(=O)c1ccc(Cl)c([N+](=O)[O-])c1)c1nc(-c2ccccc2)cs1", "inhibition": 10.6}, {"smiles": "CC(C)(C)c1cc(C(=O)N2CCN(c3ncnc4ccsc34)CC2)n(Cc2ccccc2)n1", "inhibition": 4.27}, {"smiles": "CC(C)c1ccc(NC(=O)N[C@H]2CCN(CCCCCNC(=O)/C=C/c3ccc(Cl)c(Cl)c3)C2)cc1", "inhibition": 2.04}, {"smiles": "CCN(CCCN1CCCCC1)c1cc(C)nc(Nc2ccc(Cl)c(C(F)(F)F)c2)n1", "inhibition": 0.03}, {"smiles": "Fc1ccccc1COc1ccc(Nc2ncnc3ccc(-c4nnc(C(F)(F)F)o4)cc23)cc1Cl", "inhibition": 6.41}, {"smiles": "CCOCc1cn(CC(=O)c2ccc(-c3ccccc3)cc2)c(C)nc1=N", "inhibition": -1.07}, {"smiles": "Cc1ccc2c(OCCN3CCC(Cc4cc5c(cc4F)OCC(=O)N5)CC3)cc(F)cc2n1", "inhibition": 5.35}, {"smiles": "O=C(Cn1c(CCc2cccc(F)c2F)cc(=O)c2cccnc21)N(CCn1ccnc1)Cc1ccc(-c2ccc(C(F)(F)F)cc2)cc1", "inhibition": -0.44}, {"smiles": "CC(=O)Nc1cccc(C(=O)Nc2cccc(-c3ccc(-c4nc5cc(F)ccc5[nH]4)s3)c2)c1", "inhibition": 2.81}]}, {"target": "Hexose transporter 1 (Plasmodium falciparum) (UniProt O97467)", "experiment": "ST_JUDE_LEISH: Cytotoxicity at 2uM final concentration against transgenic Leishmania Mexicana promastigotes LmPfHT that are glucose transport deficient and complemented with the Plasmodium falciparum hexose transporter. Activity is measured by DNA content using SYBR green in vitro", "type": "functional", "units": {"inhibition": "%"}, "values": [{"smiles": "COCCNCc1ccc(-c2ccc3c(Nc4ccc(F)cc4Cl)ccnc3c2)o1", "inhibition": 4.05}, {"smiles": "O=C(Nc1ccc(C(=O)Oc2ccc3ccccc3c2)cc1)N[C@@H](Cc1ccc(O)cc1)C(=O)NC1CCN(Cc2ccc(O)cc2)C1", "note": "(stereo not given in full)", "inhibition": -0.55}, {"smiles": "O=C(NCC1CCN(Cc2ccc(F)cc2)C1)c1cc(-c2cccc(C(F)(F)F)c2)cs1", "note": "(stereo not given)", "inhibition": -1.16}, {"smiles": "CCOc1ccccc1C=CC(=O)Nc1ccc2nc(N3CCN(C)CC3)cc(C)c2c1", "inhibition": 2.96}, {"smiles": "Cc1ccc(C(=O)N2CCc3cc4nccc(N5CCN6CCC[C@H]6C5)c4cc32)cc1", "inhibition": 0.6}, {"smiles": "CCN1CCN(CCCNc2c3ccccc3nc3ccccc23)CC1", "inhibition": 55.3}, {"smiles": "COc1cc2nc(N(C)C)nc(Nc3ccc4c(cnn4Cc4ccccc4)c3)c2cc1OC", "inhibition": -0.17}, {"smiles": "CC(C)c1ccc(CN2CCC(CNC(=O)c3cc(-c4cccc(C(F)(F)F)c4)cs3)C2)cc1", "note": "(stereo not given)", "inhibition": 1.74}, {"smiles": "Cc1cc(N2CCCC2)nc(Nc2ccc(NC(=O)c3ccccc3F)cc2)n1", "inhibition": 2.77}, {"smiles": "COc1cccc(CN2CCCC(OC(c3ccccc3)c3ccccc3)C2)c1O", "note": "(stereo not given)", "inhibition": -1.82}, {"smiles": "COc1ccc(CCNCCCCCCNCCCc2ccc(Cl)cc2)cc1OC", "inhibition": 2.45}, {"smiles": "CCN(CC)CCN(Cc1ccc(-c2ccc(Cl)cc2)cc1)C(=O)Cn1c(CCc2cccc(F)c2F)nc(=O)c2ccccc21", "inhibition": -2.71}, {"smiles": "Cc1cc(NCC(c2ccccc2)c2ccccc2)nc(NCc2ccc(C(F)(F)F)cc2)n1", "inhibition": 6.13}, {"smiles": "Cc1cnc(Nc2ccccc2)nc1NCCC(=O)Nc1ccccc1", "inhibition": 8.48}, {"smiles": "CCCCCN1CCCC1CNS(=O)(=O)c1ccc(C(=O)Nc2cccc(C(F)(F)F)c2)cc1", "note": "(stereo not given)", "inhibition": 0.61}, {"smiles": "O=C(NC1CC1)c1ccc(N2CCCC(COc3ccc4c(c3)CCCC4)C2)nc1", "note": "(stereo not given)", "inhibition": 1.8}, {"smiles": "Cc1cccc2nc(-c3cccc(-c4ccc(NC(=O)Nc5ccc(Cl)cc5)cc4)c3)[nH]c12", "inhibition": 5.13}, {"smiles": "CS(=O)(=O)c1ccccc1CNC(=O)c1ccc(-c2ccc(-c3nc4cc(C(F)(F)F)ccc4[nH]3)s2)cc1", "inhibition": 2.99}, {"smiles": "COc1ccc(CN2CCC(NCc3cccc([N+](=O)[O-])c3)CC2)cc1", "inhibition": 7.16}, {"smiles": "O=S(=O)(NC1CCN(c2ccnc3cc(Cl)ccc23)C1)c1ccc(C(F)(F)F)cc1", "note": "(stereo not given)", "inhibition": 1.67}, {"smiles": "Cc1ccc2c(=O)c3cc(C)ccc3[nH]c2c1", "inhibition": 0.93}, {"smiles": "N=C(N)c1ccc(NCc2cccc(C(=O)O)c2)cc1", "inhibition": 1.06}, {"smiles": "COc1ccccc1CNC(=O)c1nn(-c2ccc(Cl)cc2)c(=O)c2ccccc12", "inhibition": 4.83}, {"smiles": "O=C(/C=C/c1ccc(Cl)c(Cl)c1)NCC(CCCN1CCC(c2c[nH]c3ccccc23)CC1)c1ccccc1", "note": "(stereo not given)", "inhibition": -1.36}, {"smiles": "Cc1ccnc(-n2c(C)cc(C=C3SC(=Nc4ccccc4)N(Cc4ccco4)C3=O)c2C)c1", "inhibition": 2.85}, {"smiles": "COC(=O)c1cccc(CNCc2cccc(-c3ccc(-c4nc5cccc(C)c5[nH]4)s3)c2)c1", "inhibition": 0.6}, {"smiles": "Cc1noc(C)c1-c1cccc(C(=O)NC2CCN(CCNC(=O)C(c3ccccc3)c3ccccc3)CC2)c1", "inhibition": 1.09}, {"smiles": "CCc1cn2c3c(cc(C(=O)N[C@@H](Cc4ccccc4)[C@H](O)CNCCOC)cc13)N(C)S(=O)(=O)CC2", "inhibition": 2.43}, {"smiles": "O=C(/C=C/c1ccc(Cl)c(Cl)c1)NCCCCCN1CCC(C(=O)Nc2ccc(Cl)c(Cl)c2)CC1", "inhibition": 2.54}, {"smiles": "CCCCCCCc1c(C)nc2cc(OC)ccc2c1O", "inhibition": 9.59}, {"smiles": "COc1cc2c(C3CCN(CC4CCN(C(=O)/C=C/c5ccc(Cl)c(Cl)c5)CC4)CC3)c[nH]c2cn1", "inhibition": -0.95}, {"smiles": "C=CCN(C(=O)c1ccc(Cl)c([N+](=O)[O-])c1)c1nc(-c2ccccc2)cs1", "inhibition": 9.45}, {"smiles": "CC(C)(C)c1cc(C(=O)N2CCN(c3ncnc4ccsc34)CC2)n(Cc2ccccc2)n1", "inhibition": 4.01}, {"smiles": "CC(C)c1ccc(NC(=O)N[C@H]2CCN(CCCCCNC(=O)/C=C/c3ccc(Cl)c(Cl)c3)C2)cc1", "inhibition": -3.46}, {"smiles": "CCN(CCCN1CCCCC1)c1cc(C)nc(Nc2ccc(Cl)c(C(F)(F)F)c2)n1", "inhibition": -0.3}, {"smiles": "Fc1ccccc1COc1ccc(Nc2ncnc3ccc(-c4nnc(C(F)(F)F)o4)cc23)cc1Cl", "inhibition": 5.31}, {"smiles": "CCOCc1cn(CC(=O)c2ccc(-c3ccccc3)cc2)c(C)nc1=N", "inhibition": -0.82}, {"smiles": "Cc1ccc2c(OCCN3CCC(Cc4cc5c(cc4F)OCC(=O)N5)CC3)cc(F)cc2n1", "inhibition": 4.63}, {"smiles": "O=C(Cn1c(CCc2cccc(F)c2F)cc(=O)c2cccnc21)N(CCn1ccnc1)Cc1ccc(-c2ccc(C(F)(F)F)cc2)cc1", "inhibition": 1.8}, {"smiles": "CC(=O)Nc1cccc(C(=O)Nc2cccc(-c3ccc(-c4nc5cc(F)ccc5[nH]4)s3)c2)c1", "inhibition": 3.63}]}]}
